The results in this text go back to PubChem BioAssay AID1461 (National Center for Advancing Translational Sciences (NCATS), 2008).

Hit rate of the full screen: of about 220,000 compounds, about 2,300 (1%) were called active. Not shown: some 6% with an inconclusive outcome. The list comes from a sample in which actives are over-represented; it also holds similar structures and randomly drawn compounds. A call without a number means that no potency is given here. Unmarked numbers belong to inactive results. Calls follow the shape of the dose curve; as a rule, active = well fitted inhibition curve with a large enough effect; inconclusive = small, poorly fitted or top-dose-only effect, or effect the other way; inactive = no such curve, though single readings can be large or run the other way.
Potency is read from the fitted curve at half-maximal effect.

Neuropeptide S receptor (Homo sapiens), sequence (Q6W5P4 whole entry, looked up): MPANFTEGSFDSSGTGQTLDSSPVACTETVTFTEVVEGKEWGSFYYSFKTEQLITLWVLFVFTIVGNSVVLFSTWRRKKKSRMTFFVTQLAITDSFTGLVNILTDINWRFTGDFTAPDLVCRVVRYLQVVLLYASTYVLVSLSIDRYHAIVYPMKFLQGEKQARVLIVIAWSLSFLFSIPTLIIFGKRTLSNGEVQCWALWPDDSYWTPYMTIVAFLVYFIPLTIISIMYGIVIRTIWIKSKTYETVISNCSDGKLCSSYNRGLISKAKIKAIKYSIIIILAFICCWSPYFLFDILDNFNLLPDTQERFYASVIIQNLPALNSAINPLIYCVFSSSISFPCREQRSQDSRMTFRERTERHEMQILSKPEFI

This experiment concerns the target Neuropeptide S receptor (Homo sapiens) (UniProt Q6W5P4). The experiment in a line: qHTS Assay for Antagonists of the Neuropeptide S Receptor: cAMP Signal Transduction. Also: nearly all actives have a fitted effect of over 50% in size. To be noted: CHO-NPSR cells, cAMP TR-FRET, antagonist mode; series mostly up to 38.3 µM. From the text:
NIH Chemical Genomics Center [NCGC] NIH Molecular Libraries Probe Production centers Network [MLPCN] MLPCN Grant: X01-DA026210-01 Assay Submitter (PI): Heilig, Markus Alexander NCGC Assay Overview: Neuropeptide S receptor (NPSR), previously known as GPR154, is a recently de-orphanized G protein coupled receptor. Its endogenous ligand is the 20 amino acids peptide Neuropeptide S (NPS). […] NPS and its receptor are found in various tissues. Specifically they are highly expressed in brain areas that have been implicated in modulation of arousal, stress and anxiety. Central administration of NPS in mice produces an unusual profile of activity by inducing wakefulness and arousal, while at the same time suppressing anxiety. Therefore, NPSR may represent a novel drug target for the treatment of sleep and anxiety disorders. To identify NPSR antagonists, we developed a cell-based cAMP assay. NPS can stimulate the production of cAMP in Chinese hamster ovary cells stably expressing NPS receptor. This change in intracellular cAMP level can be detected by a homogeneous LANCE cAMP assay based on the TR-FRET (time resolved fluorescence resonance energy transfer) between a europium-labeled cAMP tracer complex and a cAMP-specific antibody labeled with Alexa Fluor 647. The europium-labeled cAMP tracer complex is formed by the tight interaction between Biotin-cAMP (b-cAMP) and streptavidin labeled with Europium-W8044 chelate (Eu-SA). Light pulse at 320 nm excites the europium of the cAMP tracer and the energy emitted is transferred to the Alexa molecule bound to the cAMP antibody, generating a TR-FRET signal at 665 nm. Residual energy from the europium will produce a light at 620 nm. The native unlabeled cAMP from cell lysates competes with the europium-cAMP tracer for antibody binding and reversely reduces the emission signal of Alexa by interrupting FRET between the two labeled molecules. Both emission signals from the FRET donor (620 nm) and the acceptor (665 nm) can be detected by a plate reader in the TRF mode. Expression of result in fluorescence ratio (665 nm/620 nm) helps to normalize differences due to cell density and reagent dispensing. This assay was successfully optimized to a 1536-well plate format.
NCGC Assay Protocol Summary: A Chinese hamster ovary (CHO) cell line stably expressing the NPS receptor (CHO-NPSR) was obtained from Dr. Heilig lab at NIAAA and maintained in F-12 Kaighn's media (Invitrogen, Carlsbad, CA, 21127) supplemented with 10 % FBS, 100 units/ml penicillin, 100 ug/ml streptomycin and 250 ug/ml geneticin at 37C, 5% CO2 in a humidified atmosphere. Before the assay, aliquots of cells were frozen and stored at -135C. The assay was performed in 1536-well format. Data are reported for both the ratio of the two emission wavelengths, and also for the component 'donor' channel, Em2=620. Data were normalized to the controls for basal activity (DMSO only) and 100% inhibition (No NPS control). IC50 values were determined from concentration-response data modeled with the standard Hill equation. NPS 1536-well assay protocol: (1) Fresh or frozen CHO-NPSR cells were suspended in F-12 Kaighn's media supplemented with 10 % FBS, 100 units/ml penicillin and 100 ug/ml streptomycin. Cells were plated at 4 ul/well (1200 cells) to white, tissue culture treated 1536-well plates, and then cultured at 37C, 5 % CO2 for 16 to 30 hours. (2) Add 23 nl/well of compound in DMSO solution. The final titration for each compound was between 0.6 nM and 46 uM. (3) Add 1 ul of stimulation reagent (1X HBSS buffer, 5 mM HEPES, 0.1% BSA, 500 uM RO-201724 (Sigma-Aldrich, B8279), 1.5% Alexa 647-labeled anti-cAMP antibody (from Perkin Elmer), 100 nM NPS) (4) Incubation at 37C, 5 % CO2 for 60 min. (5) Add 1 ul/well detection reagent. Detection reagent was prepared by adding biotin labeled cAMP (4%), streptavidin labeled with Europium-W8044 chelate (1.33%) and TritonX-100 (1%) to detection buffer. […]
Background: qHTS replaces the single test concentration by a dilution series.
Consider `CC(=O)Nc1ccc(NC(=O)CSc2ncnc3c2cnn3Cc2ccccc2)cc1`, for which the Potency entry is “inactive”.

On to `Nc1nc(NC(=O)/C=C/c2ccc(F)cc2)nn1-c1ccccc1`, for which the Potency result is “inactive”. Still for that read-out and setting: to `COc1ccc(Br)c2c1C(=O)CC2` belongs “inactive”; to `Cc1cc(C)c(C#N)c(SCc2[nH]nc3c2C(c2ccccc2)C(C#N)=C(N)O3)n1` (stereo unspecified), “inactive”; to `CCOC(=O)CC1C(=O)NCCN1c1nc2c(C)cccn2c(=O)c1/C=C1\SC(=S)N(C(C)CC)C1=O` (stereo unspecified), 12.6 µM (active).

As for `COc1ccc(C(=O)C2CCCN(Cc3ccc4nonc4c3)C2)c(C)c1` (stereo unspecified), the Potency result is “inactive”. Turning to `N#C/C(=C1\CCCN1)c1nc(-c2ccccc2)cs1`, the activity change, negative = inhibition is -23.6% [at 46.1 µM].

In the case of `COc1cc(/C=N/O)ccc1OCc1ccc([N+](=O)[O-])cc1`, the Potency entry was “inactive”. Consider `O=C(Nc1cccc(Cl)c1)c1cc([N+](=O)[O-])ccc1N1CCN(CCO)CC1`, for which the Potency is 10 µM (active). Regarding `Cc1ccc(CSCC(N)C(=O)O)cc1` (stereo unspecified), the Potency entry was “inactive”. The same measure, in the same setting: under `COc1ccc(C2/C(=C(/O)c3ccccc3)C(=O)C(=O)N2c2ncccn2)cc1OC` (stereo unspecified) stands “inactive”. For the compound `O=C(Cn1nnc(N2CCCCC2)n1)c1ccc(Cl)c(Cl)c1`, the Potency result is “inactive”. On the same count and under the same terms, under `Cc1cccc(-[n+]2c(-c3cccc(Br)c3)[nH]c3nc4ccccc4nc32)c1` stands 10 µM (active); under `Cc1cc(C)c(C)c(S(=O)(=O)N[C@@H](C)C(=O)OC(C)C(=O)NC(N)=O)c1C` (stereo partly specified), “inactive”; under `COc1ccc(/C=C/c2nnc(NC(=O)C(C)C)s2)cc1`, “inactive”. Still for that read-out and setting: to `Oc1[nH]c2ccc(Br)cc2c1N=Nc1nn[nH]n1` belongs “inactive”. Regarding `Cc1cccc2cc(CN(Cc3nnnn3Cc3ccccc3)C3CCCC3)c(=O)[nH]c12`, the Potency entry is “inactive”. As for `CC(C)CCn1c(CN(C)Cc2ccccc2)nc2c1c(=O)n(C)c(=O)n2C`, the activity change, negative = inhibition was -20.1% [at 46.1 µM]. Take `Cc1nc(CNS(=O)(=O)c2cc([N+](=O)[O-])ccc2C)cs1`: the Potency entry was “inactive”.

Regarding `O=C(CSc1nc2ccccc2s1)Nc1ccc(C(=O)O)cc1`, the Potency entry was “inactive”. The same measure, in the same setting: under `COc1cc2c(cc1OC)C(/C=C/c1ccco1)=NCC2` stands “inactive”; under `Nc1scc[n+]1Cc1cccc2cccnc12`, “inactive”; under `Cc1ccc(S(=O)(=O)N2CC(=O)Nc3ccccc32)cc1C`, “inactive”. As to `NC(=O)N/N=C\c1cccs1`, the Potency result was “inactive”.

Consider `C/C(=N/NC(=O)CC(=O)N/N=C(\C)c1ccc([N+](=O)[O-])cc1)c1ccc([N+](=O)[O-])cc1`, for which the Potency entry was “inactive”. Same read-out and setting: under `Cn1c(SCC(=O)N2CCOCC2)nnc1-c1ccc2ncccc2c1` stands “inactive”; under `O=C(NC(Nc1nc2ccc([N+](=O)[O-])cc2s1)(C(F)(F)F)C(F)(F)F)c1ccccc1`, 3.98 µM (active). Still for that read-out and setting: under `COc1cc2nc(Cl)nc(NCCO)c2cc1OC` stands “inactive”; under `COc1ccc(CN2CCOC2=O)cc1OC`, “inactive”. For `CCCc1ccc(OCc2ccc(C(=O)N/N=C/c3cccc([N+](=O)[O-])c3)o2)c(OC)c1`, the Potency was 10 µM (active). Consider `Cc1ccc(C)c(S(=O)(=O)N2CC(=O)Nc3ccccc32)c1`, for which the Potency result is “inactive”. Same read-out and setting: under `Nc1ccc(N=Nc2ccccc2Cl)c(N)n1` stands “inactive”.

On to `COC(C[C@H](O)CC(=O)COCc1ccccc1)OC`, for which the Potency entry was “inactive”.

In the case of `Cc1ccc(C(=O)CS(C)(=O)=O)cc1`, the Potency result was “inactive”. Same read-out and setting: under `C=CCn1c(=S)[nH]c2nc3c(cc2c1=O)COC(C)(C)C3` stands “inactive”; under `CC(C)Cn1c(N)c(C(=O)NCc2cccs2)c2nc3ccccc3nc21`, 12.6 µM (active). On the same count and under the same terms, to `COc1ccc(CCNC(=O)C(=O)NCC2CCNCC2)cc1OC` belongs “inactive”. Same read-out and setting: to `Cc1cccc(NC(=O)c2sc(-c3ccccc3)nc2-c2ccc([N+](=O)[O-])cc2)c1` belongs “inactive”; to `Cc1ccccc1OCC(=O)Nc1ccc(N2CCN(C(=O)C(C)C)CC2)c(Cl)c1`, 12.6 µM (active). For `CC(C)=CCc1c(O)c(CC=C(C)C)c2occ(-c3ccc(O)cc3)c(=O)c2c1O`, the Potency result was “inactive”. Same read-out and setting: under `CCN(CC)P(=O)(Nc1ccc(SC(F)F)cc1)c1ccc(N(C)C)cc1NC(=O)c1ccco1` (stereo unspecified) stands 5.01 µM (active); under `COc1cccc(Nc2nc(N)c([N+](=O)[O-])c(NCc3ccco3)n2)c1`, “inactive”. The same measure, in the same setting: under `Cc1ccc(C)c2[nH]c(=O)c(CN(Cc3cccnc3)C(=S)NCc3ccco3)cc12` stands “inactive”; under `CCOC(=O)NNc1cc(C(F)(F)F)ccn1`, “inactive”; under `Cc1ccc(C(O)P(=O)(OC(C)C)c2ccc(N(C)C)cc2)cc1` (stereo unspecified), “inactive”. On to `Cc1cc(-c2n[nH]c(=S)n2/N=C/C(Br)=C/c2ccccc2)n[nH]1`, for which the Potency is 3.98 µM (active).

With `Cc1cccc2c1-c1sc(C(=O)NCCCN3CCc4ccccc4C3)cc1CO2`, the Potency entry is “inactive”. Still for that read-out and setting: under `Cc1ccc(NNC(=O)c2cccs2)cc1Cl` stands “inactive”. In the case of `COc1ccc(/C(O)=C2\C(=O)C(=O)N(Cc3ccco3)C2c2ccc(OC)cc2OC)cc1` (stereo unspecified), the activity change, negative = inhibition is -2.14% [at 46.1 µM]. Take `O=C(C[n+]1ccc2c(c1)nnn2-c1ccccc1)c1ccc(Cl)cc1`: the Potency result is “inactive”. The same measure, in the same setting: to `Cc1ccc(/C=N/NC(=O)CSc2ccccn2)o1` belongs “inactive”.
